Bioassay records from PubChem.
Sampled rows, rich in hits. Any-hit rate of the full collection: about 5.8%.
KB-3-1 cytotox: kills parental KB-3-1 adenocarcinoma cells; AID 1347075; 400,000 compounds, 1.4% hits; Potency, µM (titrated, usually from 46.1 µM), usual class: cytotoxic; KB-3-1 viability, CellTiter-Glo ATP luminescence, 72 h; also: nearly all actives have a fitted effect of over 60% in size
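Cytotoxicity in the drug-sensitive parental line KB-3-1 was scored as loss of CellTiter-Glo luminescence following 72 h incubation with compound. Values come from curve fitting of normalized concentration-response data.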
12-LOX inh: blocks human arachidonate 12S-lipoxygenase; P18054; purified 12hLO, xylenol orange hydroperoxide absorbance; Potency, µM (top dose mostly 108 µM), usual class: inhibitors; 580,000 compounds, 1.1% hits
Target sequence (P18054 whole entry, looked up): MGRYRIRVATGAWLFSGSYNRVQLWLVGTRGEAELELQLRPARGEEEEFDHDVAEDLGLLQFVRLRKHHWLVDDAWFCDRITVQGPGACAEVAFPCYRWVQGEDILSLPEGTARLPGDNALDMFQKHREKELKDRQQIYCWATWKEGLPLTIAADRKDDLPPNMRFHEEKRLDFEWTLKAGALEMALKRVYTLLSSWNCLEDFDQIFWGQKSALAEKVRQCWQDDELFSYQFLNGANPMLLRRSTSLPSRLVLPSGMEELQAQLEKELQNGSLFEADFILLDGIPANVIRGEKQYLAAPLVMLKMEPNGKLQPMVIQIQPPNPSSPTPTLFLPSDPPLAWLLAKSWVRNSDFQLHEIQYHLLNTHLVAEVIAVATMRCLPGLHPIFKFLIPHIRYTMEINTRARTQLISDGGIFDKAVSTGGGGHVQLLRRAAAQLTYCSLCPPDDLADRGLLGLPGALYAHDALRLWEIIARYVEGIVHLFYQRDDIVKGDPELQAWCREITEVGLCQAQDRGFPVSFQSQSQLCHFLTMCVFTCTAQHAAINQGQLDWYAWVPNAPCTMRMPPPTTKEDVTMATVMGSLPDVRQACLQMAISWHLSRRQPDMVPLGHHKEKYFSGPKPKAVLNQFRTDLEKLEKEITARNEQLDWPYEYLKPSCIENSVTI
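Purified human 12hLO at 150 nM in 25 mM Hepes, 0.01% Triton X-100, pH 7.0, preincubated 15 min at room temperature with compound. Reaction started with 40 uM arachidonic acid, 30 min at room temperature. Hydroperoxide measured by Fe-xylenol orange, 573/405 nm absorbance ratio.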
MCF10A rerep: DNA re-replication induction in MCF 10a cells | MCF 10A DNA re-replication, Hoechst nuclear intensity, 48 h | AID 624296 | 350,000 compounds, 2.9% hits | Potency, µM (titrated, usually from 46.1 µM), hits mostly activators; also: nearly all actives have a fitted effect of over 50% in size
SW480 rerep: DNA re-replication induction in SW480 cells. 340,000 compounds, 1.8% hits. SW480 DNA re-replication, Hoechst DNA content imaging, 48 h. Potency, µM (highest dose often 46.1 µM), hits mostly activators; also: nearly all actives have a fitted effect of over 55% in size
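First, 250 cells per well were seeded. Next, compound or vehicle (23 nL) was pinned in, plates sat 48 hr at 37 C. Finally Hoechst was added for 40 min before fluorescence scanning.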
PINK1 modulator: modulators of PINK1 expression; 410,000 compounds, 0.2% hits; AID 624263; PINK1 immunofluorescence, high-content cytometry, 24 h; Potency, µM (titrated, usually from 76.6 µM), actives largely listed as activators; active = well fitted activation curve with a large enough effect; inconclusive = small, poorly fitted or top-dose-only effect; cell line not stated here; also: nearly all actives have a fitted effect of over 65% in size
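Decision-based qHTS: stable cells, 24 h exposure to five compound concentrations, CCCP as control. Fixed cells stained for PINK1 plus nuclear, mitochondrial and cell markers, cytometer read.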
KB-V1 MDR tox: KB-V1 MDR subline cytotoxicity; AID 1347076; KB-V1 MDR cells viability, CellTiter-Glo, 72 h; Potency, µM (doses to about 46.1 µM), usual class: cytotoxic; 400,000 compounds, 3.4% hits; also: nearly all actives have a fitted effect of over 60% in size
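Cytotoxicity via CellTiter-Glo luminescence after 72 h compound exposure at 37 degrees C. Cells: drug-selected KB-V1 line, DMEM phenol-red free plus 10% FBS. Compounds tested at multiple concentrations; normalized data fitted to concentration-effect curves.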
Hits are given with their value; - = inactive; ? = inconclusive; . = no result shown; [ ] = dose if it differs, or a comment. Unless noted, calls follow the shape of the dose curve; as a rule, active = well fitted curve in the direction sought with a large enough effect; inconclusive = small, poorly fitted or top-dose-only effect, or another doubt; inactive = no such curve, though single readings can be large; an effect the other way counts as inactive or inconclusive.

SMILES	KB-3-1 cytotox	12-LOX inh	MCF10A rerep	SW480 rerep	PINK1 modulator	KB-V1 MDR tox
C[C@]12CC[C@H](O)CC1=CCC1C2CC[C@@]2(C)C1CC[C@@H]2NC(=O)[C@@H](N)Cc1ccccc1 (some centres undefined)	-	?	?	?	-	-
Cc1ccc(-c2nc(NC(=O)c3cc(C)on3)sc2C)cc1	.	-	.	.	.	.
O=C(OCn1nnc2ccccc2c1=O)c1cccnc1Cl	-	-	-	-	-	-
NC(=O)C1CCN(Cc2nc3cc(Cl)ccc3c(=O)[nH]2)CC1	?	13µM	21µM	-	-	-
CCOC(=O)c1nc2ccccc2nc1N1CCN(C(=O)c2ccc(C)cc2)CC1	.	-	.	.	.	.
CC(C)n1c(SCC(=O)NCc2ccco2)nc2c1c(=O)n(C)c(=O)n2C	-	-	16.4µM	-	-	-
CCCCCCCc1ccc(-c2ccc(OC(F)F)cc2)nc1	.	-	.	.	.	.
CCN1CCN(c2ccc(S(=O)(=O)N3CCCCC3)cc2NC(=O)c2ccc(C)c(C)c2)CC1	-	-	-	-	-	-
Cc1cc(C)c2c(c1)NC(C(=O)O)C1CC=CC21 (centres undefined)	-	7.9µM	-	-	-	?
CCCOc1nc2ccccc2nc1N1CCC(C(=O)Nc2cc(F)cc(F)c2)CC1	.	-	.	.	.	.
N#CC1=C(Nc2ccccc2)SC=C(c2ccc(Cl)c(Cl)c2)N=C1N1CCOCC1	-	-	16µM	-	-	-
COc1cc(C(=O)Nc2c(C(=O)O)[nH]c3ccc(Br)cc23)cc(OC)c1OC	-	40µM	-	-	-	-
O=C(Nc1ncccc1O)c1ccc2c(c1)OCCO2	4.11µM	-	-	-	-	?
CCCc1noc(C(C)Sc2nc(C3CC3)nc3ccccc23)n1 (centres undefined)	.	-	.	.	.	.
Nc1nc(COC(=O)c2ccc3c(c2)OCCO3)nc(Nc2ccccc2)n1	-	-	-	-	-	20.6µM
COCCCNC(=O)/C(C#N)=C/c1ccc(OCC(=O)O)c(OC)c1	-	-	-	-	-	-
CCN(CC)CCNC(=O)c1cc(-c2ccco2)nc2ccccc12	-	?	-	-	-	?
CCn1nc(NC(=O)c2ccco2)c2cc3cc(C)ccc3nc21	-	?	?	18µM	-	?
COc1ccc(-c2noc(CCCC(=O)N3CCN(c4cc(C)ccc4C)CC3)n2)cc1	-	?	13µM	-	-	-
O=C(COC(=O)c1cccs1)NCCC1=CCCCC1	-	-	-	-	-	-
CCc1nnc(NC(=O)c2ccc(N(C)S(=O)(=O)c3ccccc3)cc2)s1	-	-	-	-	-	6.51µM
COc1ccc(-c2csc(NC(=O)c3ccccc3NS(=O)(=O)c3ccc(F)c(F)c3)n2)cc1	5.17µM	?	13µM	?	?	4.11µM
N#Cc1cnn(-c2cc(Cl)ccc2Cl)c1N	-	-	.	.	-	-
CS(=O)(=O)Oc1ccc2cc(-c3ccccc3)c(=O)oc2c1	.	-	.	.	.	.
CCOc1ccc(NC(=O)c2cc(SC)ccc2Cl)cc1	?	-	?	?	-	?
SMILES	KB-3-1 cytotox	12-LOX inh	MCF10A rerep	SW480 rerep	PINK1 modulator	KB-V1 MDR tox
O=C(CC(c1ccc(Cl)cc1)S(=O)(=O)c1ccccc1)c1ccc(F)cc1 (centres undefined)	.	-	.	.	.	.
CCC(C)(C(=O)NC1CCCCC1)N(Cc1cccs1)C(=O)Cc1cccs1 (centres undefined)	-	-	-	-	-	13µM
O=C(NCCCN1CCCc2ccccc21)C1Cn2cccc2C(=O)N1Cc1cccnc1 (centres undefined)	.	-	.	.	.	.
COc1ccc(NC(=O)/C(C#N)=C\C=C\c2ccco2)cc1	7.3µM	?	12µM	.	-	10µM
CC(C)CNC(=O)c1ccc(NC(=O)c2ccccc2[N+](=O)[O-])cc1	-	-	-	-	-	-
COc1ccc(-n2nc([N+](=O)[O-])c(=NCCc3ccc(OC)c(OC)c3)n2O)cc1	-	-	-	-	-	2.6µM
CCS/C(N)=N/N=C/c1cc(C)ccc1O	-	-	-	?	-	-
COc1ccc(NC(=O)CC23CC4CC(CC(Br)(C4)C2)C3)c(OC)c1	-	-	-	-	-	-
O=C1COc2ccc(C(=O)CSc3nc4ccccc4c(=O)n3-c3ccc(Cl)c(Cl)c3)cc2N1	-	-	13µM	18µM	-	?
